These results are taken from paper PMC7862700, “An all-to-all approach to the identification of sequence-specific readers for epigenetic DNA modifications on cytosine”.

Assay in all cases: DAPPL (digital affinity profiling via proximity ligation, sequencing); 10 mM Tris-HCl pH 7.5, 50 mM NaCl, 1 mM DTT, 4% glycerol, room temperature, 30 min; GST-TFs on glutathione beads, 16-mer random dsDNA library, 0.1% formaldehyde crosslink after washing; high values mean tight binding
Holding throughout (settings): protein: recombinant; tags: N-terminal GST; dsDNA, one strand shown

The target in assay [1] is T1, FLI1 (Homo sapiens, UniProt Q01543 1-452).
T1 sequence: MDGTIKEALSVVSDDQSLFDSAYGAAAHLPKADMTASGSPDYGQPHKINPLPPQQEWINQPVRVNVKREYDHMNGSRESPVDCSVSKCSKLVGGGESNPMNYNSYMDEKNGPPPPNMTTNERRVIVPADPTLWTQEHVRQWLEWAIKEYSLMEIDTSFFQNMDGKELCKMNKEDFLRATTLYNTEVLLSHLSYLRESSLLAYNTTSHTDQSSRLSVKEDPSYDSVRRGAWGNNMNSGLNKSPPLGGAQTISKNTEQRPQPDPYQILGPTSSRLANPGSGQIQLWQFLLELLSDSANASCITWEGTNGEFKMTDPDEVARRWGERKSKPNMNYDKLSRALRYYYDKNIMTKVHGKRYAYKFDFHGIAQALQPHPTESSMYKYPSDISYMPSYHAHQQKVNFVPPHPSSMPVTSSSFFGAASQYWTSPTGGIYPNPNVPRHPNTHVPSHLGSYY
In short, it runs like this: (§1)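 Pools of DNA-barcoded human transcription factors, expressed in yeast as GST fusions on glutathione beads and combined with a tag-only sample, were incubated with 200 nmole of a 16-mer random double-stranded DNA library. Incubation took 30 min at room temperature in Tris/NaCl/DTT/glycerol buffer and was followed by washing, 0.1% formaldehyde crosslinking, proximity ligation (BsaI/T4 ligase, 1 h, 37 °C), PCR amplification and sequencing on an Illumina NextSeq500. Binding signal is the ratio of a hexamer's read frequency for a factor to its frequency for the tag-only sample.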

The target of assay [2] is T2, ELK1 (Homo sapiens, UniProt P19419 1-428).
T2 sequence: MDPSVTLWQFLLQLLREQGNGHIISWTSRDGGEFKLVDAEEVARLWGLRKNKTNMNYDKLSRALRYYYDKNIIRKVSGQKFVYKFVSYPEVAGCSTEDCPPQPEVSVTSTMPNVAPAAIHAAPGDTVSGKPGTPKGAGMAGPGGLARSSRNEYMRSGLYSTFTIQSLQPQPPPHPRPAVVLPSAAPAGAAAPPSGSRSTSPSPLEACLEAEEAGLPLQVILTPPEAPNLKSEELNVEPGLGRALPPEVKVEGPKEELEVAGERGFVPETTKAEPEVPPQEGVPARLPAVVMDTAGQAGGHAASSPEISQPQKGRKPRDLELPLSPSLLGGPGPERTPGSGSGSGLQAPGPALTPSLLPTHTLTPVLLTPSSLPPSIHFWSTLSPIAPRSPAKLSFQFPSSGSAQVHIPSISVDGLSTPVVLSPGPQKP
An outline of the steps:
as §1

Assay [3] deals with T3, GABPA (Homo sapiens, UniProt Q06546 1-454).
T3 sequence: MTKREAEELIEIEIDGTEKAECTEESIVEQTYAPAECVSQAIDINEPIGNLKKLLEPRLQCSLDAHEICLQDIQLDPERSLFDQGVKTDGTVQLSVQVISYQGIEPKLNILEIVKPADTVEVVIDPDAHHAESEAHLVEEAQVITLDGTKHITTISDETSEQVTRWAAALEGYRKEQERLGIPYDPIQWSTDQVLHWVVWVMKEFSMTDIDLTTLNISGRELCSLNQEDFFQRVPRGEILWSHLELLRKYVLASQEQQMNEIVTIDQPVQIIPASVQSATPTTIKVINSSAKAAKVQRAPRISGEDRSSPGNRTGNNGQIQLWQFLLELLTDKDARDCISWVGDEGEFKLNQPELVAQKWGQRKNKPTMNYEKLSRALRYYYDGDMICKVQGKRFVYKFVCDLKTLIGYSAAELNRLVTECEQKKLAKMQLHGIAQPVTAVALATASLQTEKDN
An outline of the steps: as §1

For assay [4], the target named is T4, ERG (Homo sapiens, UniProt P11308 1-479).
T4 sequence: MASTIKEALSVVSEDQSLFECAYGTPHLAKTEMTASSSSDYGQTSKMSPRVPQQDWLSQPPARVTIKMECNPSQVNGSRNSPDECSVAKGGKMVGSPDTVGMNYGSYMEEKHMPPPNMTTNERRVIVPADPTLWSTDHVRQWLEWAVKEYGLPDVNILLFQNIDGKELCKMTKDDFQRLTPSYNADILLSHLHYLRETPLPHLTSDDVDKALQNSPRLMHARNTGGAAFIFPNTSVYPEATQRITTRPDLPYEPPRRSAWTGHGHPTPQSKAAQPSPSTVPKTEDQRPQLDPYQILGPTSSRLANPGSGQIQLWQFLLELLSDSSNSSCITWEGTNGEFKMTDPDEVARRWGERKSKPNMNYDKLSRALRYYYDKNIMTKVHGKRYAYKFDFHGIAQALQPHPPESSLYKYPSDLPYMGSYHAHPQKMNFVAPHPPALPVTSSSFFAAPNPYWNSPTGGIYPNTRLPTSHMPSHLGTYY
An outline of the steps: as §1

The target in assay [5] is ELF1 (Homo sapiens, UniProt P32519 1-619). In short, it runs like this:
as §1

Assay [6] deals with T5, EHF (Homo sapiens, UniProt Q9NZC4 1-300).
T5 sequence: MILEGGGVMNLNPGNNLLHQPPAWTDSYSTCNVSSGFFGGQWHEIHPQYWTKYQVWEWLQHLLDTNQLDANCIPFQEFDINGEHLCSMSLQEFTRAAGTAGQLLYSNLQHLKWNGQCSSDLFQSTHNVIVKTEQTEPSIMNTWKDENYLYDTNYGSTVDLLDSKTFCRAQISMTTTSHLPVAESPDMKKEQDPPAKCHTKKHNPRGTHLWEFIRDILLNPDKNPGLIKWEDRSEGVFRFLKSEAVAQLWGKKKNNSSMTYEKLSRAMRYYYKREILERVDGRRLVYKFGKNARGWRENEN
An outline of the steps: as §1

The target in assay [7] is SPI1 (Homo sapiens, UniProt P17947 1-270). An outline of the steps: as §1
Assay [8] has as its target SPIB (Homo sapiens, UniProt Q01892 1-262). An outline of the steps:
as §1

The target in assay [9] is T6, ELK3 (Homo sapiens, UniProt P41970 1-407).
T6 sequence: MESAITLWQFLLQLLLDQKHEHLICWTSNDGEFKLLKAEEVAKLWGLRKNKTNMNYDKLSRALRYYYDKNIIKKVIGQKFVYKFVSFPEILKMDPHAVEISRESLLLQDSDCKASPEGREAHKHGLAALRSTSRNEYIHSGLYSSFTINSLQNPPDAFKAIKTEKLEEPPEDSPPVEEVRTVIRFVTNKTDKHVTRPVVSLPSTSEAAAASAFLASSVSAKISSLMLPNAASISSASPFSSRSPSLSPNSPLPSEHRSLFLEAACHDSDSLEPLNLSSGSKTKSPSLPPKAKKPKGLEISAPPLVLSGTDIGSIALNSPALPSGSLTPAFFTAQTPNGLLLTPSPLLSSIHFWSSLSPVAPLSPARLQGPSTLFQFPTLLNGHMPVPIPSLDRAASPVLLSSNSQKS
In short, it runs like this:
as §1

SPIB, sequence (Q01892 whole entry): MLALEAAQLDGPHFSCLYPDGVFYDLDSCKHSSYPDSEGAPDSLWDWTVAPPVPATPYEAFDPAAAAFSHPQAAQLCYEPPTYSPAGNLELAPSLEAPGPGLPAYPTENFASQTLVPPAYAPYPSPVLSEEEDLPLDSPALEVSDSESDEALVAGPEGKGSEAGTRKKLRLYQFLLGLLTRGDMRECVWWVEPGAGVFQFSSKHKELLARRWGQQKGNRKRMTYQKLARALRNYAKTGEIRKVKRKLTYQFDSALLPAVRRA
ELF1, sequence (P32519 whole entry): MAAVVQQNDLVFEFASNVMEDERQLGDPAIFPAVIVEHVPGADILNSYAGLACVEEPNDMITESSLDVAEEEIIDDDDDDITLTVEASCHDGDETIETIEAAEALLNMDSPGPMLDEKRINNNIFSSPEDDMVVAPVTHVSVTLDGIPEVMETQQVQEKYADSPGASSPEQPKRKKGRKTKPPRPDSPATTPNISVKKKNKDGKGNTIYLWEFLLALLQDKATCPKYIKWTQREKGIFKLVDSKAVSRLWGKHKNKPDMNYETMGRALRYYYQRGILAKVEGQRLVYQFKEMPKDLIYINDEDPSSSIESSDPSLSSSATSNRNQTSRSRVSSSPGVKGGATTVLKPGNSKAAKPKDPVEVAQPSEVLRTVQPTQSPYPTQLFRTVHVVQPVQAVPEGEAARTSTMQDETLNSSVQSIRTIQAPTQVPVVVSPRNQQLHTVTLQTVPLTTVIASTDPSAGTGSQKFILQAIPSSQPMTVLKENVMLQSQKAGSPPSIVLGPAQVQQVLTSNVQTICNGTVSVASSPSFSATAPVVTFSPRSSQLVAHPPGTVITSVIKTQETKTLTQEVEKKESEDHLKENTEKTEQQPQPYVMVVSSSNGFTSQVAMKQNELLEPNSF

In the case of TTTGTA, the binding signal was 1.64 fold enrichment (6-mer frequency, TF over GST control) in [1]; 1.47 fold enrichment (6-mer frequency, TF over GST control) in assay [2]; 1.48 fold enrichment (6-mer frequency, TF over GST control) in [3]; 1.53 fold enrichment (6-mer frequency, TF over GST control) in [4]; 1.56 fold enrichment (6-mer frequency, TF over GST control) in [5]; 1.55 fold enrichment (6-mer frequency, TF over GST control) in assay [6]. Also, the binding signal in assay [7] is 1.54 fold enrichment (6-mer frequency, TF over GST control); in assay [8], 1.65 fold enrichment (6-mer frequency, TF over GST control); in [9], 1.51 fold enrichment (6-mer frequency, TF over GST control).
With ACGTAT, the binding signal in assay [1] was 1.24 fold enrichment (6-mer frequency, TF over GST control); in assay [2], 1.29 fold enrichment (6-mer frequency, TF over GST control); in [3], 1.21 fold enrichment (6-mer frequency, TF over GST control); in [4], 1.17 fold enrichment (6-mer frequency, TF over GST control); in assay [5], 1.17 fold enrichment (6-mer frequency, TF over GST control); in [6] it was 1.29 fold enrichment (6-mer frequency, TF over GST control). Besides, the binding signal in assay [7] was 1.14 fold enrichment (6-mer frequency, TF over GST control); in [8] it was 1.19 fold enrichment (6-mer frequency, TF over GST control); in assay [9], 1.42 fold enrichment (6-mer frequency, TF over GST control).
Regarding TGCTCT, the binding signal in assay [1] is 1.34 fold enrichment (6-mer frequency, TF over GST control); in [2], 1.48 fold enrichment (6-mer frequency, TF over GST control); in assay [3], 1.35 fold enrichment (6-mer frequency, TF over GST control); in assay [4], 1.26 fold enrichment (6-mer frequency, TF over GST control); in [5] it was 1.34 fold enrichment (6-mer frequency, TF over GST control); in [6] it was 1.19 fold enrichment (6-mer frequency, TF over GST control). Further, the binding signal was 1.42 fold enrichment (6-mer frequency, TF over GST control) in assay [7]; 1.42 fold enrichment (6-mer frequency, TF over GST control) in [8]; 1.3 fold enrichment (6-mer frequency, TF over GST control) in assay [9].
Turning to AAGTAT, the binding signal in assay [1] was 1.44 fold enrichment (6-mer frequency, TF over GST control); in assay [2], 1.4 fold enrichment (6-mer frequency, TF over GST control); in [3], 1.4 fold enrichment (6-mer frequency, TF over GST control); in [4], 1.42 fold enrichment (6-mer frequency, TF over GST control); in [5] it was 1.36 fold enrichment (6-mer frequency, TF over GST control); in assay [6], 1.43 fold enrichment (6-mer frequency, TF over GST control). Besides, the binding signal in assay [7] is 1.36 fold enrichment (6-mer frequency, TF over GST control); in assay [8], 1.48 fold enrichment (6-mer frequency, TF over GST control); in assay [9], 1.46 fold enrichment (6-mer frequency, TF over GST control).
On to AATTGT, for which the binding signal in [1] was 1.3 fold enrichment (6-mer frequency, TF over GST control); in assay [2], 1.2 fold enrichment (6-mer frequency, TF over GST control); in assay [3], 1.21 fold enrichment (6-mer frequency, TF over GST control); in assay [4] it was 1.28 fold enrichment (6-mer frequency, TF over GST control); in assay [5], 1.27 fold enrichment (6-mer frequency, TF over GST control); in assay [6], 1.23 fold enrichment (6-mer frequency, TF over GST control). The binding signal in [7] is 1.33 fold enrichment (6-mer frequency, TF over GST control); in assay [8], 1.34 fold enrichment (6-mer frequency, TF over GST control); in assay [9], 1.29 fold enrichment (6-mer frequency, TF over GST control).
ATTGCG: the binding signal in [1] was 1.33 fold enrichment (6-mer frequency, TF over GST control); in [2], 1.06 fold enrichment (6-mer frequency, TF over GST control); in [3], 1.3 fold enrichment (6-mer frequency, TF over GST control); in assay [4], 1.16 fold enrichment (6-mer frequency, TF over GST control); in assay [5] it was 1.27 fold enrichment (6-mer frequency, TF over GST control); in assay [6], 1.28 fold enrichment (6-mer frequency, TF over GST control). Besides, the binding signal is 1.44 fold enrichment (6-mer frequency, TF over GST control) in assay [7]; 1.1 fold enrichment (6-mer frequency, TF over GST control) in [8]; 1.27 fold enrichment (6-mer frequency, TF over GST control) in [9].
Consider CTTCAT, for which the binding signal is 1.6 fold enrichment (6-mer frequency, TF over GST control) in [1]; 1.45 fold enrichment (6-mer frequency, TF over GST control) in [2]; 1.45 fold enrichment (6-mer frequency, TF over GST control) in assay [3]; 1.4 fold enrichment (6-mer frequency, TF over GST control) in [4]; 1.52 fold enrichment (6-mer frequency, TF over GST control) in [5]; 1.31 fold enrichment (6-mer frequency, TF over GST control) in assay [6]. The binding signal in assay [7] was 1.49 fold enrichment (6-mer frequency, TF over GST control); in assay [8], 1.48 fold enrichment (6-mer frequency, TF over GST control); in assay [9], 1.38 fold enrichment (6-mer frequency, TF over GST control).
